Source: PubChem BioAssay (NCI)
Compounds without any hit were thinned out: in the full panel of roughly 83,000, 20% have a hit.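 Testing used 96-well plates and a 48-hour single-concentration exposure. Example: -40 means 40% of the starting cells died.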 Unmarked numbers belong to inactive results. The source made the active and inactive calls. How the source made its calls: active means growth percent below 10; inactive means the rest.

Experiments:
Assay in all cases: NCI-60 one-dose screen, 48 h (100 = growth as untreated, 0 = no growth, -100 = all killed)
NCI-H226 lung = settings: 10 µM
HOP-62 NSCLC = settings: 10 µM unless noted
NCI-H460 lung = settings: 10 µM unless noted
HOP-92 NSCLC = settings: 10 µM unless noted
NCI-H522 lung = settings: 10 µM
A549/ATCC NSCLC = settings: 10 µM unless noted
786-0 renal = settings: 10 µM unless noted
COLO 205 colon = settings: 10 µM unless noted
DU-145 prostate = settings: 10 µM unless noted
K-562 leukemia = settings: 10 µM unless noted
MALME-3M melanoma = settings: 10 µM unless noted
MDA-MB-231 breast = settings: 10 µM unless noted
RXF 393 renal = settings: 10 µM unless noted
SF-268 CNS = settings: 10 µM unless noted
SF-295 CNS = settings: 10 µM unless noted
SF-539 CNS = settings: 10 µM unless noted
UACC-257 melanoma = settings: 10 µM unless noted
M14 melanoma = settings: 10 µM unless noted
NCI-H322M lung = settings: 10 µM unless noted

Row | SMILES | growth (NCI-H226 lung) [%] | growth (HOP-62 NSCLC) [%] | growth (NCI-H460 lung) [%] | growth (HOP-92 NSCLC) [%] | growth (NCI-H522 lung) | growth (A549/ATCC NSCLC) [%] | growth (786-0 renal) [%] | growth (COLO 205 colon) | growth (DU-145 prostate) [%] | growth (K-562 leukemia) [%] | growth (MALME-3M melanoma) [%] | growth (MDA-MB-231 breast) [%] | growth (RXF 393 renal) [%] | growth (SF-268 CNS) [%] | growth (SF-295 CNS) | growth (SF-539 CNS) [%] | growth (UACC-257 melanoma) [%] | growth (M14 melanoma) | growth (NCI-H322M lung) [%]
1 | CCCCCCCCCCCCSC1=CC(=O)C=CC1=O | 91.5 | 82.2 | 105 | 24.3 | -81.2% (active) | 92.3 | 98.7 | 107% | 111 | 75 | 102 | 97.2 | 78 | 44.6 | 51.8% | 27.7 | 73.2 | 89.5% | –
2 | CCOc1ccc(/C=N\N2CCCCCC2)cc1OCC | 90.7 | 93.8 | 106 | 54.2 | 97.8% | 106 | 106 | 84.2% | 108 | – | – | 77.7 | 103 | 102 | 104% | 97.2 | 96.2 | 105% | –
3 | Cc1nc2cc(Nc3nc(Nc4ccc(F)cc4)nc(-c4ccc(Cl)cc4)n3)ccc2n1Cc1ccccc1 | – | 80.6 | 71.1 | 35.1 | 82.8% | 57.4 | 91 | 61.8% | 81.4 | 33.6 | 72.5 | 66 | 68.5 | 54.9 | 90.4% | 92.6 | 68.9 | 58.3% | 94
4 | COC1(OC)C2(Cl)C=C(c3ccccc3)C1(Cl)C(Cl)=C2Cl (stereo not given) | 102 | – | 113 | 77.7 | 80.9% | 99.8 | 103 | 108% | 113 | 88.8 | 97.9 | 110 | 104 | 101 | 93.9% | 91.5 | 90.1 | 97.2% | –
5 | Cc1nc2cc(Nc3nc(Cl)nc(Nc4ccc(F)cc4)n3)ccc2n1Cc1ccccc1 | 80.5 | 88.4 | 88 | 50.7 | -69.8% (active) | 86.7 | 33 | 109% | 64 | 85.2 | 107 | 82.1 | 77.1 | 91.1 | 96.4% | 70.2 | 89.7 | 109% | –
6 | CCN(C(=O)c1ccc2c3c(cccc13)C=C2)c1ccccc1 | 93.3 | – | 111 | 86.5 | 79.1% | 80.2 | 91.1 | 119% | 113 | 82.7 | 90.1 | 103 | 102 | 107 | 93.6% | 97.4 | 97 | 94.5% | –
7 | COc1cc(C2C3=C(COC3=O)N(CCO)c3cc4c(cc32)OCO4)cc(OC)c1O (stereo not given) | – | 41.7 | 16.1 | 66 | -40.7% (active) | 52.1 | 20 | 7.23% (active) | 11.3 | 27.9 | 35.3 | 54 | 13.1 | 51.1 | 8.07% (active) | 12.7 | 14.5 | 9.86% (active) | 52.5
8 | Cc1cc(Cl)c2c(Cl)ccc(Cl)c2n1 | 110 | 102 | 111 | 93.7 | 83% | 95.4 | 101 | 114% | 112 | 97.6 | 105 | 119 | 118 | 99.1 | 96.9% | 97.5 | 102 | 101% | –
